Measurements taken from PubChem BioAssay (NCI).
The panel holds about 79,000 compounds, 15% with a hit somewhere; the sample as a whole holds those more often. Values without a mark were called inactive. The source made the active and inactive calls. Rule as the data show it: active = growth inhibition above about 70%; inactive = the rest.

Test: NCI Yeast Anticancer Drug Screen. Data for the mlh1 rad18 strain (AID 175)
Details: S. cerevisiae mlh1 rad18 strain growth inhibition; at 50.0 µM; hits give high values
Procedure, shortened: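 Steps: expose repair-defective yeast to compound; measure growth; express inhibition against vehicle-treated controls.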
With `COc1cc(C(=O)C/C(CCC(=O)Nc2ccc(Cl)cc2Cl)=N/NC(=O)C(N)=O)ccc1O` the growth inhibition was -20.4%. `CC(CO)N1CCCCCC1` (centres undefined) gave a growth inhibition of -9%. In the case of `CCC(COCC(CC)C(=O)O)C(=O)O` (centres undefined), the growth inhibition is reported as 15.2%. For `CCOC(=O)c1c(C)[nH]c(=S)c(C#N)c1-c1ccc(Cl)cc1`, the growth inhibition was -1.55%. For `CCSc1ccc(N=[N+]([O-])c2ccc(SCC)c(Cl)c2)cc1Cl`, the growth inhibition was 9.3%. `COc1ccc(Oc2nc(=O)n3ccccc3n2)cc1` showed a growth inhibition of -20.7%. For `Nc1[nH]c(=S)nc2snnc12`, the growth inhibition was 14.8%. Compound `O=C1CS(=O)(=O)CN1c1ccc(Cl)c(Cl)c1` has a growth inhibition of 3.6%. Compound `O=C(N=Nc1c(O)[nH]c2ccccc12)C(=O)N=Nc1c(O)[nH]c2ccccc12` has a growth inhibition of 26.6%. In the case of `CC(C)OP(=O)(OC(C)C)c1ccc2c(c1)OCCOCCOCCOCCO2`, the growth inhibition is reported as 21.4%. For `O=C1c2ccsc2C(=O)c2sc(CO)cc21`, the growth inhibition was 83% (active). Work on `CN(C=O)C(C(=O)Nc1cccc2c(OC(=O)C(N(C)C=O)(N(C)C=O)N(C)C=O)c(N=Nc3ccc(S(=O)(=O)Nc4nccs4)cc3)cc(N=Nc3ccc(S(=O)(=O)Nc4nccs4)cc3)c12)(N(C)C=O)N(C)C=O` (tested in a mixture with another compound) yielded a growth inhibition of 35.6%. Compound `O=[N+]([O-])c1cccc(C=NC23CC4CC(CC(C4)C2)C3)c1` has a growth inhibition of -4.15%. With `FC(F)(F)c1nc(Nc2ccccc2)c2[nH]cnc2n1` the growth inhibition was -4.6%. `CC(=O)Cc1nc(N)nc(Nc2ccc(Cl)c(Cl)c2)n1` gave a growth inhibition of -20.5%. With `CN(C)S(=O)(=O)c1ccc(NC(=O)OC(C)(c2ccccc2)C2CCCCC2)cc1` (centres undefined) the growth inhibition was 4%. `O=C(Nc1ccccc1)Sc1nc2ccccc2s1` gave a growth inhibition of 27.6%. In the case of `COc1ccc2cc(C(=O)c3ccccc3)c(=O)oc2c1`, the growth inhibition is reported as -13.6%. In the case of `CCCCCP(=O)(CCC(C)C)CC(C)C` (centres undefined), the growth inhibition is reported as -6.6%. `CCOC(=O)c1cc2c([N+](=O)[O-])cccc2[nH]1` showed a growth inhibition of 13.7%. `N#CC(c1ccccc1)C1CCN(Cc2ccccc2)CC1` (centres undefined) showed a growth inhibition of 33.1%. With `Cc1ccc(NC(=O)c2ccc(Cl)cc2)cc1` the growth inhibition was -3.55%. With `OC1CNC(=S)NC1` the growth inhibition was 12.9%. `O=C(NCCN1CCOCC1)c1ccc(I)cc1` gave a growth inhibition of 43.3%. `CCCCCCCCC(=O)O` (tested in a mixture with another compound) gave a growth inhibition of 29.1%. `CCCCCNC(=O)C(C)O` (centres undefined) gave a growth inhibition of 14.6%. In the case of `CC(C)=C1CCC(CN2CCOCC2)C1=O` (centres undefined), the growth inhibition is reported as 87% (active). `CC[N+](CC)(CC)Cc1cc2ccccc2n1C(=O)OC` gave a growth inhibition of -28.9%. `O=C(O)C1C2C=CC(O2)C1C(=O)NCc1ccncc1` (centres undefined) showed a growth inhibition of 3.35%. With `N#CC1(c2nc3ccccc3o2)C(=O)C(=O)N(C2C3CC4CC(C3)CC2C4)C(=O)C1=O` (centres undefined) the growth inhibition was -9.35%. In the case of `c1ccc2c(c1)ccc1c2ccc2c1cc1ccccn12`, the growth inhibition is reported as 0.8%. Compound `NC(=O)N/N=C/c1cccc2ccccc12` has a growth inhibition of -0.7%. With `O/N=C1/CCCCc2ccccc21` the growth inhibition was -15.2%. For `COC(=O)/C=C(/C(=O)OC)C1(C)c2cc(C(=O)OC)c(C(=O)OC)c(N)c2C(=N)N1c1ccccc1` (centres undefined), the growth inhibition was -0.9%. With `CN(C)CC1OCCc2ccccc21` (centres undefined) the growth inhibition was 10%. In the case of `O=C1CCC(=O)N1Cc1ccccc1N=[N+]([O-])c1ccccc1CN1C(=O)CCC1=O`, the growth inhibition is reported as -15.9%. With `C[N+](C)(N)CCS(N)(=O)=O` the growth inhibition was 0.5%. For `CCCCCCCCCCCCCCCCCN(C)C(=O)OCC`, the growth inhibition was -30.8%. Work on `CN1N(c2ccccc2)C(=O)C2=NC=C(C(=O)c3ccccc3)C(=N)C21C` (centres undefined) yielded a growth inhibition of 16.8%.
